Results filed as inconclusive are left out. Active and inactive are the calls of the source. The calls were made as follows, unless noted: active = hit-call score of the fitted dose curve at least 0.9, where 1 is the maximum; inactive = score below 0.9.
What was measured:
[1] = CCTE_Shafer_MEA_dev_active_electrodes_number: CCTE's Neural Network Formation Assay for Number of Active Electrodes, Shafer Lab (AID 2284040; active = hit-call score of the fitted dose curve at least 0.9, where 1 is the maximum)
Method in brief: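 Counts electrodes per well firing at least 5 spikes/min, recorded on days 5, 7, 9 and 12 in rat cortical cultures dosed continuously from plating (treatment refreshed DIV 5, 9). Value is the area under the curve over recordings, fitted downward relative to DMSO.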

[2] = CCTE_Shafer_MEA_dev_burst_rate: CCTE's Neural Network Formation Assay for Burst Rate, Shafer Lab (AID 2284042)
Method in brief: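 Rat primary cortical cultures on PEI/laminin MEA; compound from plating, re-dosed at DIV 5, 9 media change. Single-electrode bursts/recording length, well mean of active electrodes; AUC over DIV 5–12 recordings; loss-of-signal vs DMSO.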

[3] = CCTE_Shafer_MEA_dev_bursting_electrodes_number: CCTE's Neural Network Formation Assay for Number of Bursting Electrodes, Shafer Lab (AID 2284043; active = hit-call score of the fitted dose curve at least 0.9, where 1 is the maximum)
Method in brief: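 Number of electrodes reaching ≥1 burst every 2 min was recorded at DIV 5, 7, 9 and 12 and collapsed as trapezoidal area under the curve. Cultures were rat cortical neurons on MEA plates, dosed continuously from plating with medium and treatment refreshed on DIV 5 and 9.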

[4] = CCTE_Shafer_MEA_dev_per_burst_interspike_interval: CCTE's Neural Network Formation Assay for Burst Interspike Interval, Shafer Lab (AID 2284044);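 also: mean spike spacing inside bursts as AUC over recordings on days 5 7 9 12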
Method in brief: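 Developmental network-formation MEA in primary rat cortical cultures with exposure spanning days 0–12. Within-burst ISI is averaged per well and integrated across recording days by area under the curve, with DMSO as negative control baseline.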

[5] = CCTE_Shafer_MEA_dev_interburst_interval_mean: CCTE's Neural Network Formation Assay for Mean Interburst Interval, Shafer Lab (AID 2284046);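 also: well-mean interburst interval of bursting electrodes as AUC over four recording days; curve fitted for decrease in interburst interval relative to DMSO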
Method in brief: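 Rat cortical neurons, 1.5 x 10^5 cells/well, 48-well MEA; compound from day 0 through DIV 12, media and treatment renewed DIV 5/9. Recordings DIV 5, 7, 9, 12; well-mean interburst interval → trapezoidal AUC, loss direction vs DMSO.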

[6] = CCTE_Shafer_MEA_dev_network_spike_number: CCTE's Neural Network Formation Assay for Number of Network Spikes, Shafer Lab (AID 2284048);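 also: synchronized bursts across electrodes counted on days 5 7 9 12 and integrated as AUC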
Method in brief: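 Number of network spikes (coordinated firing across electrodes) recorded on days 5, 7, 9 and 12 and summarised as area under the curve. Rat cortical cultures on MEA, continuous compound exposure with full medium/treatment exchange at DIV 5 and 9.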

[7] = CCTE_Shafer_MEA_dev_network_spike_peak: CCTE's Neural Network Formation Assay for Mean Number of Electrodes in Network Spike, Shafer Lab (AID 2284049)
Method in brief: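 Rat cortical primary culture, 1.5 x 10^5 cells/well, 48-well MEA (16 electrodes/well). Dosing day 0 through DIV 12, full media/compound exchange DIV 5, 9. AxIS adaptive spike detection; AUC over days 5/7/9/12; loss-of-signal vs DMSO.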

[8] = CCTE_Shafer_MEA_dev_spike_duration_mean: CCTE's Neural Network Formation Assay for Mean Spike Duration, Shafer Lab (AID 2284051);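 also: mean network spike duration pooled as area under curve over DIV 5 to 12 recordings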
Method in brief: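 Rat cortical primary cultures, 48-well MEA (16 electrodes/well); compound from plating, renewed DIV 5, 9. Network spike duration (AxIS adaptive detector) recorded DIV 5/7/9/12, combined as trapezoidal AUC; loss direction vs DMSO.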

[9] = CCTE_Shafer_MEA_dev_network_spike_duration_std: CCTE's Neural Network Formation Assay for Standard Deviation of Network Spike Duration, Shafer Lab (AID 2284052);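 also: area under curve of spike duration SD across recording days 5 to 12; hits are decreases in network spike duration SD versus DMSO vehicle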
Method in brief: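 Rat cortical cultures, 1.5 x 10^5 cells/well, exposed continuously from plating to DIV 12 with media/compound renewal at DIV 5, 9. Spontaneous activity recorded DIV 5/7/9/12, AxIS adaptive spike detector; AUC across days; negative direction vs DMSO.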

[10] = CCTE_Shafer_MEA_dev_per_network_spike_spike_number_mean: CCTE's Neural Network Formation Assay for Mean Number of Spikes in a Network Spike, Shafer Lab (AID 2284053)
Method in brief: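 Rat cortical primary cultures on 48-well MEA; compound from day 0, re-dosed with full media change DIV 5, 9. Recorded DIV 5, 7, 9, 12; spikes in 0.05 s window at network-spike peak ÷ total network spikes; AUC; loss vs DMSO.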

[11] = CCTE_Shafer_MEA_dev_per_network_spike_spike_percent: CCTE's Neural Network Formation Assay for Percent of Spikes in a Network Spike, Shafer Lab (AID 2284054)
Method in brief: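 Metric: fraction of spikes falling in a 0.05 s window at network-spike peaks. Recordings were made on days 5, 7, 9 and 12 and collapsed by trapezoidal AUC. Cultures were rat cortical neurons on MEA plates, dosed continuously from plating, re-dosed at media changes.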

[12] = CCTE_Shafer_MEA_dev_LDH: CCTE's Lactate Dehydrogenase Assay for Cytotoxicity in the Neural Network Formation Assay, Shafer Lab (AID 2284068; active = hit-call score of the fitted dose curve at least 0.9, where 1 is the maximum;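 also: exposure for twelve days from plating with re-dosing on DIV 5 and 9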)
Method in brief: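 Rat cortical primary neurons, MEA culture; dosing day 0–12, full medium plus compound exchange DIV 5, 9. Read-out: LDH enzyme activity, spectrophotometric. DMSO = negative control/baseline; signal loss → cytotoxicity.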

[13] = CCTE_Shafer_MEA_dev_AB: CCTE's Alamar Blue Assay for Cytotoxicity in the Neural Network Formation Assay, Shafer Lab (AID 2284083; active = hit-call score of the fitted dose curve at least 0.9, where 1 is the maximum;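 also: resazurin reduction fluorescence as viability of cultured neurons; twelve days of exposure from plating with re-dosing on DIV 5 and 9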)
Method in brief: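 Rat cortical primary cultures, 1.5 x 10^5 cells/well on MEA; continuous compound exposure over 12 days of network development, re-dosed with full medium change DIV 5 and 9. Alamar Blue fluorescence; loss of signal = cytotoxicity vs DMSO baseline.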

[14] = CCTE_Shafer_MEA_dev_mutual_information_norm: CCTE's Neural Network Formation Assay for Mutual Information Normalization, Shafer Lab (AID 2284091)
Method in brief: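 Shared information across electrodes, tracked on days 5, 7, 9 and 12 of network development and collapsed as trapezoidal area under the curve. Rat cortical cultures were treated continuously from plating, with treatment renewed at feeds on DIV 5 and 9; DMSO baseline, negative-direction fit.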

[15] = CCTE_Shafer_MEA_dev_correlation_coefficient_mean: CCTE's Neural Network Formation Assay for Mean Correlation Coefficient, Shafer Lab (AID 2284093)
Method in brief: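 Rat cortical cultures, 1.5 x 10^5 cells/well, dosed from day 0 for 12 days. Spontaneous spikes recorded DIV 5/7/9/12; electrode-pair correlation coefficients averaged, AUC taken. Fit in loss direction vs DMSO.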

[16] = TAMU_PeakParms_SingleDonor1434_Chronotropy: Texas A&M University (TAMU) 1.5-hr Human Induced Pluripotent Stem Cell (iPSC)-derived Cardiomyocytes Calcium (Ca+2) Flux Assay for Cardiotoxicity: Chronotropy (changes in peak frequency) (AID 2284217); conditions: actives raise or lower the signal
Method in brief: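 iPSC-CMs, donor 1434; 4 conc (0.2–100 uM), 0.5% v/v DMSO, 90 min, 37C/5% CO2; Ca2+ flux fluorescence → peak.freq.avg; peak.freq.avg = 0 dropped; bidirectional fit vs DMSO; EC05 POD.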

[17] = TAMU_HCS_1.5hr_SingleDonor1434_Cytotoxicity: Cytotoxicity Assessment using High-content Screening (HCS) Fluorescent Imaging for the Texas A&M University (TAMU) 1.5-hr Human Induced Pluripotent Stem Cell (iPSC)-derived Cardiotoxicity Assay (AID 2284234; active = hit-call score of the fitted dose curve at least 0.9, where 1 is the maximum)
Method in brief: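 Nuclear counts from Hoechst 33342 imaging define cytotoxicity here, with EC10 (10% cell-count loss relative to DMSO) as point of departure. iPSC cardiomyocytes received 0.2-100 uM test chemical in 0.5% DMSO for 1.5 h at 37 C.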

[18] = TAMU_PeakParms_SingleDonor1434_Asystole: Texas A&M University (TAMU) 1.5-hr Human Induced Pluripotent Stem Cell (iPSC)-derived Cardiomyocytes Calcium (Ca+2) Flux Assay for Cardiotoxicity: Asystole (quiescence of beating) (AID 2284328; active = hit-call score of the fitted dose curve at least 0.9, where 1 is the maximum)
Method in brief: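 Average Ca2+-flux peak frequency (beats/s) was recorded in single-donor iPSC-derived cardiomyocytes after 90 min exposure (0.2–100 uM final, 0.5% DMSO). Asystole POD set as EC95 against DMSO, no preprocessing.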

Measured: AC50

c1ccc2cc3c(cc2c1)-c1cccc2cccc-3c12
active: [16] 9.92 µM
inactive: all other assays above

— PubChem BioAssay (EPA / NIEHS)
